Measured values as given in paper PMC5540273 (PLoS ONE, 2017).
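Note: KINOMEscan kinase panel screen.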

Each compound was assayed on MAP3K2. Conditions: concentration: 1 μM, replicates: in singlicate; n = 1.
In the case of COc1ccc(CNC(=O)NC2CCN(c3ccnc(Nc4ccc(OC)cc4)n3)C2)cc1 (stereo not drawn) [GSK1379727], the “%Inh” value was 0%.
In the case of c1ccc(-c2cc(-c3c[nH]nc3-c3ccccn3)ccn2)cc1 [GW576604], the “%Inh” value was 0%.
In the case of Cn1cc(-c2ccc3c(c2)CCN3C(=O)Cc2ccccc2Cl)c2c(N)ncnc21 [GSK2608885], the “%Inh” value was 91.1%.
In the case of CNc1ncnc2[nH]ncc12 [SKF-18355], the “%Inh” value was 14%.
For Fc1ccc(-c2ncn(CCCN3CCOCC3)c2-c2ccccn2)cc1 [SB-211742], the “%Inh” value was 0%.
For NS(=O)(=O)c1cccc(-c2ccc3ncc(N4CCOCC4)nc3c2)c1 [GSK1535721], the “%Inh” value was 0%.
For COc1ccc(Nc2nccc(N3CCC(NC(=O)Nc4cc(C)ccc4C)C3)n2)cc1 (stereo not drawn) [GSK1379741], the “%Inh” value was 5%.
COCCNC(=O)c1ccc(-c2cc(C(=O)NC3CC3)cc(F)c2C)cc1 [GW868318] was tested, and the “%Inh” value was 33%.
With Cc1nnc(-c2ccc3ncc(-c4ccc(S(C)=O)cc4)n3c2)o1 (stereo not drawn) the “%Inh” value was 8%.
In the case of c1ccc(-c2n[nH]cc2-c2ccnc3ccccc23)nc1 [GW271431], the “%Inh” value was 11%.
In the case of Cn1ccc2ncnc(Oc3ccc(NC(=O)Nc4ccncc4)c(Cl)c3)c21, the “%Inh” value was 0%.
In the case of Cc1cn2c(=O)cc(N3CCOCC3)nc2n1Cc1cccc(Cl)c1Cl [GSK2334006], the “%Inh” value was 6%.
Fc1ccc(-c2ncn(CCCN3CCOCC3)c2-c2cccnc2)cc1 [SB-211743] was tested, and the “%Inh” value was 28%.
In the case of Cc1cccc(-c2nc(Nc3ccc4ncsc4c3)c3ccccc3n2)n1 [GW867588], the “%Inh” value was 8%.
With Cc1cccc(Cn2ccn3c(=O)cc(N4CCOCC4)nc23)c1 [GSK2297542] the “%Inh” value was 8%.
For N#Cc1c(N2CCOCC2)sc(-c2ccn[nH]2)c1-c1ccc(Cl)cc1, the “%Inh” value was 0%.
In the case of COc1cc2c(cc1OCCN1CCN(C)CC1)ncc1c3ccc(C#N)cc3[nH]c21, the “%Inh” value was 0%.
With CN(C1=C(c2ccccc2)C(=O)NC1=O)c1ccccc1 [SB-334860] the “%Inh” value was 2%.
O=C1NC(=O)C(N2CCc3ccccc32)=C1c1cccc(Cl)c1 [SB-408010] was tested, and the “%Inh” value was 0%.
O=c1cc(N2CCOCC2)nc2n(Cc3cccc(Cl)c3Cl)c(C3CC3)nn12 [GSK2358994] was tested, and the “%Inh” value was 0%.
[2H]C([2H])(c1cccc(C(F)(F)F)c1C)n1ccn2c(=O)nc(N3CCOCC3)cc12 [GSK2336394] was tested, and the “%Inh” value was 5%.
With CCc1nc(-c2cccc(C)c2)c(-c2ccnc(NCc3ccccc3)c2)s1 the “%Inh” value was 0%.
Cc1cccc(-c2nc(-c3ccc(S(C)(=O)=O)cc3)sc2-c2ccncc2)c1 was tested, and the “%Inh” value was 10%.
CCc1ccnc(/C=C/c2n[nH]c3cc(Sc4ccccc4C(=O)NC)ccc23)c1 was tested, and the “%Inh” value was 17%.
In the case of CSc1ccc(-c2cc3ncnc(SCC(=O)O)c3s2)cc1, the “%Inh” value was 0%.
In the case of CC(=O)Nc1ccc(COc2ccc(Nc3ccnc4cc(-c5ccccn5)ccc34)cc2)cc1.Cl [GW440148], the “%Inh” value was 0%.
COc1cc2ncn(-c3cc(OCc4sccc4Cl)c(C(N)=O)s3)c2cc1OC [GSK448459] was tested, and the “%Inh” value was 10%.
With Fc1ccc(-c2nn3c(OCC(F)(F)F)cccc3c2-c2ccncc2)cc1 [GW514784] the “%Inh” value was 0%.
For CC(C)(C)n1cnc2c(N)ncnc21 [SKF-97359], the “%Inh” value was 0%.
In the case of O=C(NCCNc1ccnc(Nc2ccc(F)cc2)n1)c1cc2ccccc2s1 [GSK1379874], the “%Inh” value was 0%.
For COc1ccc(S(=O)(=O)NC2CCN(c3cc(C)nc(Nc4cccc(C#N)c4)n3)CC2)cc1.O=C(O)C(F)(F)F [GSK1653539], the “%Inh” value was 0%.
For Cc1ccc(C(=O)NCC(N)=O)cc1-n1c(C)cc(OCc2ccc(F)cc2F)c(Br)c1=O, the “%Inh” value was 0%.
In the case of Cl.Oc1cccc(Nc2ccnc3cc(-c4ccncc4)ccc23)c1 [GW494601], the “%Inh” value was 76%.
With O=C(Nc1n[nH]c2cc(-c3cccc(F)c3)ccc12)C1CC1 [SB-735464] the “%Inh” value was 5%.

What follows are compounds tested on MAP3K3. Conditions: concentration: 1 μM, replicates: in singlicate; n = 1.
COc1ccc(CNC(=O)NC2CCN(c3ccnc(Nc4ccc(OC)cc4)n3)C2)cc1 (stereo not drawn) [GSK1379727] was tested, and the “%Inh” value was 0%.
With c1ccc(-c2cc(-c3c[nH]nc3-c3ccccn3)ccn2)cc1 [GW576604] the “%Inh” value was 0%.
Cn1cc(-c2ccc3c(c2)CCN3C(=O)Cc2ccccc2Cl)c2c(N)ncnc21 [GSK2608885] was tested, and the “%Inh” value was 82%.
For CNc1ncnc2[nH]ncc12 [SKF-18355], the “%Inh” value was 0%.
Fc1ccc(-c2ncn(CCCN3CCOCC3)c2-c2ccccn2)cc1 [SB-211742] was tested, and the “%Inh” value was 0%.
With NS(=O)(=O)c1cccc(-c2ccc3ncc(N4CCOCC4)nc3c2)c1 [GSK1535721] the “%Inh” value was 0%.
For COc1ccc(Nc2nccc(N3CCC(NC(=O)Nc4cc(C)ccc4C)C3)n2)cc1 (stereo not drawn) [GSK1379741], the “%Inh” value was 0%.
In the case of COCCNC(=O)c1ccc(-c2cc(C(=O)NC3CC3)cc(F)c2C)cc1 [GW868318], the “%Inh” value was 28%.
With Cc1nnc(-c2ccc3ncc(-c4ccc(S(C)=O)cc4)n3c2)o1 (stereo not drawn) the “%Inh” value was 5%.
For c1ccc(-c2n[nH]cc2-c2ccnc3ccccc23)nc1 [GW271431], the “%Inh” value was 0%.
With Cn1ccc2ncnc(Oc3ccc(NC(=O)Nc4ccncc4)c(Cl)c3)c21 the “%Inh” value was 0%.
For Cc1cn2c(=O)cc(N3CCOCC3)nc2n1Cc1cccc(Cl)c1Cl [GSK2334006], the “%Inh” value was 0%.
Fc1ccc(-c2ncn(CCCN3CCOCC3)c2-c2cccnc2)cc1 [SB-211743] was tested, and the “%Inh” value was 0%.
In the case of Cc1cccc(-c2nc(Nc3ccc4ncsc4c3)c3ccccc3n2)n1 [GW867588], the “%Inh” value was 6%.
For Cc1cccc(Cn2ccn3c(=O)cc(N4CCOCC4)nc23)c1 [GSK2297542], the “%Inh” value was 0%.
With N#Cc1c(N2CCOCC2)sc(-c2ccn[nH]2)c1-c1ccc(Cl)cc1 the “%Inh” value was 30%.
For COc1cc2c(cc1OCCN1CCN(C)CC1)ncc1c3ccc(C#N)cc3[nH]c21, the “%Inh” value was 0%.
With CN(C1=C(c2ccccc2)C(=O)NC1=O)c1ccccc1 [SB-334860] the “%Inh” value was 0%.
O=C1NC(=O)C(N2CCc3ccccc32)=C1c1cccc(Cl)c1 [SB-408010] was tested, and the “%Inh” value was 22%.
With O=c1cc(N2CCOCC2)nc2n(Cc3cccc(Cl)c3Cl)c(C3CC3)nn12 [GSK2358994] the “%Inh” value was 0%.
With [2H]C([2H])(c1cccc(C(F)(F)F)c1C)n1ccn2c(=O)nc(N3CCOCC3)cc12 [GSK2336394] the “%Inh” value was 0%.
For CC(C)(CN)c1nc(-c2ccc(Cl)c(O)c2)c(-c2ccncc2)[nH]1.O=C(O)C(F)(F)F [SB-477794], the “%Inh” value was 0%.
CCc1nc(-c2cccc(C)c2)c(-c2ccnc(NCc3ccccc3)c2)s1 was tested, and the “%Inh” value was 0%.
Cc1cccc(-c2nc(-c3ccc(S(C)(=O)=O)cc3)sc2-c2ccncc2)c1 was tested, and the “%Inh” value was 9%.
With CCc1ccnc(/C=C/c2n[nH]c3cc(Sc4ccccc4C(=O)NC)ccc23)c1 the “%Inh” value was 6%.
For CSc1ccc(-c2cc3ncnc(SCC(=O)O)c3s2)cc1, the “%Inh” value was 0%.
With CC(=O)Nc1ccc(COc2ccc(Nc3ccnc4cc(-c5ccccn5)ccc34)cc2)cc1.Cl [GW440148] the “%Inh” value was 0%.
In the case of COc1cc2ncn(-c3cc(OCc4sccc4Cl)c(C(N)=O)s3)c2cc1OC [GSK448459], the “%Inh” value was 0%.
In the case of Fc1ccc(-c2nn3c(OCC(F)(F)F)cccc3c2-c2ccncc2)cc1 [GW514784], the “%Inh” value was 0%.
With CC(C)(C)n1cnc2c(N)ncnc21 [SKF-97359] the “%Inh” value was 0%.
With O=C(NCCNc1ccnc(Nc2ccc(F)cc2)n1)c1cc2ccccc2s1 [GSK1379874] the “%Inh” value was 0%.
For COc1ccc(S(=O)(=O)NC2CCN(c3cc(C)nc(Nc4cccc(C#N)c4)n3)CC2)cc1.O=C(O)C(F)(F)F [GSK1653539], the “%Inh” value was 0%.
With Cc1ccc(C(=O)NCC(N)=O)cc1-n1c(C)cc(OCc2ccc(F)cc2F)c(Br)c1=O the “%Inh” value was 0%.
For Cl.Oc1cccc(Nc2ccnc3cc(-c4ccncc4)ccc23)c1 [GW494601], the “%Inh” value was 70%.
For O=C(Nc1n[nH]c2cc(-c3cccc(F)c3)ccc12)C1CC1 [SB-735464], the “%Inh” value was 10%.
